# Test results from article PMC4336329 (PLoS ONE, 2015).
# Screen size: about 310,000 compounds; about 14,000 (4.5%) showed an effect of 50% or more. Effects have a minus sign here. The sample holds strong results, similar compounds and a random draw of the others, so the mix is not that of the screen.
# Target: human ether-à-go-go-related gene (hERG) potassium channel (human, UniProt Q12809)
# Experiment: primary screen, population patch clamp on CHO cells stably expressing hERG; higher = less effect of the substance
# 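Note: peak tail current of the secondary pulse compared with the same well before compound.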
# Sequence of human ether-à-go-go-related gene (hERG) potassium channel (Q12809 whole entry, looked up): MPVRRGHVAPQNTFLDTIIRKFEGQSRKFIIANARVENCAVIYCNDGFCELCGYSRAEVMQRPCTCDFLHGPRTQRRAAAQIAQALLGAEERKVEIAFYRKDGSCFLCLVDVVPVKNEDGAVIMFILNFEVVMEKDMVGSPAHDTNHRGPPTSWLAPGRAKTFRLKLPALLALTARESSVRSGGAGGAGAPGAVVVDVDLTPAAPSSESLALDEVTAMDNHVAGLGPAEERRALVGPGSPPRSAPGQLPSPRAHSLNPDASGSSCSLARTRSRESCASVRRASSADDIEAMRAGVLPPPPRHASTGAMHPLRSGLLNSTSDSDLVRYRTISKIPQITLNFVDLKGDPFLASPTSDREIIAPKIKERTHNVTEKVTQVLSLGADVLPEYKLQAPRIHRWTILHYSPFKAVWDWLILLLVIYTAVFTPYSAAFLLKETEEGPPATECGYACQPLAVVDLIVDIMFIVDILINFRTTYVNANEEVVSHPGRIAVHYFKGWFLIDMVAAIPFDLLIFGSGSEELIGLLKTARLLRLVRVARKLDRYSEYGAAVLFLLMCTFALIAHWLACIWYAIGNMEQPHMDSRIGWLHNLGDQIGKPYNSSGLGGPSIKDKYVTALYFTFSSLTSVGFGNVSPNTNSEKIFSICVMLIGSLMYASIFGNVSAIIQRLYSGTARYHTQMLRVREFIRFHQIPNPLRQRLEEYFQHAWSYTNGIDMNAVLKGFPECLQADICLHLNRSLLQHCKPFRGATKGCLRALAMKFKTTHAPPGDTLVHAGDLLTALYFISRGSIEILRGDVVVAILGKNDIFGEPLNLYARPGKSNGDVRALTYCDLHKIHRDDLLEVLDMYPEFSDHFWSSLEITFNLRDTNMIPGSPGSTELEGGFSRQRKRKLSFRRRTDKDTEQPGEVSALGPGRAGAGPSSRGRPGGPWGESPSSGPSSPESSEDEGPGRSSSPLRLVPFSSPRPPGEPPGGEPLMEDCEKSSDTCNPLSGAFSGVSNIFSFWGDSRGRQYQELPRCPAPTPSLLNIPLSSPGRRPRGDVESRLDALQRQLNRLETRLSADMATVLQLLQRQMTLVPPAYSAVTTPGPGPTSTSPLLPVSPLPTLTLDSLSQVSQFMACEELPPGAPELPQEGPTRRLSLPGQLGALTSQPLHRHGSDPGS
row,SMILES,"hERG current change (%, negative = inhibition) at 10uM [%]"
1,Cc1ccc(C)c(-c2cc(C(=O)NC3CC3)c3ccccc3n2)c1,-61.1
2,CN1CCN(C(=O)c2ccc3c(c2)N(C)C(=O)/C(=C/c2cccc(Cl)c2)S3)CC1,-55.1
3,CC(C)C(C(=O)O)N1C(=O)/C(=C/c2cccn2C)SC1=S (stereo not drawn),-0.129
4,CCN1CCN(C(C)CCc2ccccc2)CC1 (stereo not drawn),-17.7
5,CCOC(=O)C1=C(C)NC(=O)CC1c1ccccc1 (stereo not drawn),-0.777
6,O=C1NC(=O)C(=Cc2ccc(N3CCN(C(=O)c4ccccc4)CC3)c([N+](=O)[O-])c2)C(=O)N1,-67.1
7,O=C(COc1ccc2c(c1)CCC2)N1CCN(c2ccc(F)cc2)CC1,-2.53
8,O=C(CCC(=O)Nc1ccc(F)cc1)N/N=C/c1ccc(F)cc1,13.1
9,Cc1ccc2nc(-c3cccc(-c4cccc(Cl)c4)c3)c(NCc3ccccc3)n2c1.O=C(O)C(F)(F)F,16.3
10,Cc1ccc(S(=O)(=O)N(C)c2ccc(OCC(=O)NCc3ccco3)cc2)cc1,-44.8
11,Cc1ccc(S(=O)(=O)N(C)c2ccc(OCC(=O)Nc3nc(-c4ccccc4)cs3)cc2)cc1,14.3
12,CCOc1ccc(C(=O)Nc2ccc(S(=O)(=O)Nc3cc(C)on3)cc2)cc1,-9.73
13,Cc1cc(S(=O)(=O)N2CCC(NC(=O)C34CC5CC(CC(C5)C3)C4)CC2)ccc1-n1cnnn1,-15.2
14,O=C(O)C(Cc1c[nH]c2ccccc12)N1C(=O)C2C3c4ccccc4C(c4ccccc43)[C@@H]2C1=O (stereo partly drawn),18
15,COCCNC(=O)/C(C#N)=C/c1c(N2CCN(c3ccccc3)CC2)nc2ccccn2c1=O,-20.7
16,COc1ccc(CCNCc2ccsc2)cc1OC,1.86
17,CN(C)CCCC1Sc2ccccc2Sc2ccccc21.O=C(O)C(=O)O (stereo not drawn),-56.1
18,COc1ccc(NC(=O)NNC(=O)COc2ccc3cc(Br)ccc3c2)c(OC)c1,19.2
19,O=C(NCc1ccc(Cl)cc1)c1cccc2c1C(=O)N(CC1CCCO1)C2 (stereo not drawn),-70.8
20,CN(Cc1ccc(-n2cccn2)cc1)Cc1nc(-c2cnccn2)no1,-58.2
21,O=C(Cn1c(=O)c2cccn2c2cccnc21)NCCCN1CCN(c2ccc(F)cc2)CC1,-76.4
22,COc1cccc(C(=O)Nc2nc3ccccc3s2)c1,4.88

row,SMILES,"hERG current change (%, negative = inhibition) at 10uM [%]"
1,O=C(COc1ccccc1)NCC(=O)N/N=C/c1ccc(Br)cc1,-14.6
2,CC(C)(O)[C@H]1Cc2cc3ccc(=O)oc3cc2O1,21.2
3,COc1ccc(/C=N\NC(=O)COc2ccccc2Cl)cc1Cn1nc(C)cc1C,8.15
4,Cc1nn(Cc2ccccc2)c(C)c1C(=O)N1CCN(CC(=O)Nc2ccccc2Cl)CC1,-50.3
5,COc1ccc2[nH]c3c(c2c1)CCNC3C.Cl (stereo not drawn),14.7
6,COc1ccccc1OCC(=O)NNC(=O)C1CCN(c2ncnc3sc(C)c(C)c23)CC1,10.5
7,Cc1cc(C)c2c(CN3CCN(Cc4ccc5c(c4)OCO5)CC3)cc(=O)oc2c1C,-45.8
8,CCOc1ccc(CCNC(=O)Cn2c(-c3nonc3N)nc3ccccc32)cc1OCC,-3.72
9,C[C@]12CCC3C(CC[C@H]4CCCC[C@]34C)C1CC[C@@]2(O)CNCCO (stereo partly drawn),15.6
10,CC(=O)N1CCN=C1SCc1cccc(Cl)c1,-3.91
11,Cc1ccc(C)c(NC(=O)CCN2CC(C)OC(C)C2)c1 (stereo not drawn),1.59
12,Cn1c(=O)cc(OCC(=O)N2CCCc3ccccc32)c2ccccc21,-3.03
13,CN1CCN(c2ccc(S(=O)(=O)N3CCCCC3)cc2NC(=O)c2ccc3ccccc3c2)CC1,-40.4
14,NC(=O)[C@@H]1CC2(CC(c3cccc(NC(=O)COc4ccc(Cl)cc4)c3)=NO2)CN1C(=O)COc1ccc(Cl)cc1 (stereo partly drawn),-29.4
15,COc1ccccc1CNc1nc2nc(C)c(Cl)c(=O)n2[nH]1,-2.39
16,CCN1CCN(CC(=O)N2CCCC(C(=O)c3ccc(Oc4ccccc4)cc3)C2)CC1 (stereo not drawn),-52.7
17,COc1ccc(N2C(=O)NC(=O)C(CCc3ccncc3)(CCc3ccncc3)C2=O)cc1,-23.6
18,O=C(NCCS(=O)(=O)N1CCN(c2ccc(F)cc2)CC1)c1ccco1,-62.2
19,O=C1CSC(=S)N1c1cccnc1,-7.65
20,CN(C)C(=O)N1CCNCC1.Cl,12.8
21,COC(=O)c1cc2c(C)nn(-c3ccccc3)c2s1,2.91
22,CCCCN(CCCC)CC(O)COc1ccccc1Br.Cl (stereo not drawn),-40.6

row,SMILES,"hERG current change (%, negative = inhibition) at 10uM [%]"
1,CCN(CC)CCn1c2c(c(SCC(=O)Nc3nc4ccc(C)cc4s3)nc1=O)CCC2,-30.4
2,CCCCN(C(=O)NC(=O)Nc1cc(C)ccc1C)S(C)(=O)=O,17.9
3,CC(=O)c1ccc(S(=O)c2ccccc2)cc1 (stereo not drawn),-3.38
4,CCN(CC)CCn1c2ccccc2c2cnc(N)c(C#N)c21,-60.5
5,CN(C)C(CNC(=O)c1ccc2ccccc2n1)c1ccccc1 (stereo not drawn),11.1
6,OCCC1CN(Cc2cccn2-c2ncccn2)CCN1CCc1ccccc1 (stereo not drawn),-68.2
7,O=C(CCn1c(=O)[nH]c2ccccc2c1=O)Nc1ccccc1,16.4
8,CC(=O)c1sc2nsc(SCCN3CCCC3)c2c1N,-0.32
9,Cc1cccc(C(=O)NNC(=O)c2ccc(Br)cc2)c1,4.62
10,O=C(c1cccn2c(=O)c3ccccc3nc12)N1CCN(Cc2ccc3c(c2)OCO3)CC1,-67.7
11,O=C(CN1CCC(n2nnc3cc(C(F)(F)F)ccc32)CC1)Nc1ccc2c(c1)CCC2,1.83
12,O=C(NCCS(=O)(=O)N1CCN(c2ccccc2F)CC1)c1ccco1,-16.5
13,C=CCn1c(SCC(=O)Nc2ccc(C(=O)O)cc2)nnc1-c1cccnc1,34.6
14,C[C@]12C(=O)N(c3ccc(Cl)cc3)C(=O)N1[C@@H]1c3ccccc3OC[C@@H]1[C@H]2c1ccccc1,8.19
15,Cc1ccc(-c2cnc(SCC(=O)N3CCCc4ccccc43)n2C)cc1,-50.8
16,CCCCN(C)C(=O)c1nc2ccccn2c1CN1CCN(C(=O)c2cccs2)CC1,-51.8
17,O=S(=O)(O/N=C1\CCCc2ccccc21)c1ccccc1,7.59
18,CSc1ccccc1NC(=O)CN(C)C(C)C(=O)Nc1ccc(C#N)cc1 (stereo not drawn),-63.1
19,CC(C(=O)Nc1cccc([N+](=O)[O-])c1)n1nnc2ccccc21 (stereo not drawn),-33.5
20,CN(C)CCCNC(=S)Nc1ccc(Oc2ccccc2)cc1,-3.24
21,Cc1ccc(Nc2nnc(-c3ccncc3)s2)c(Br)c1,-59.3
22,CC1CC(OCC(O)CN2CCOCC2)CC(C)(C)C1.Cl (stereo not drawn),1.1

row,SMILES,"hERG current change (%, negative = inhibition) at 10uM [%]"
1,COc1cc(CN2CCN(C(O)(c3ccccc3)c3ccccc3)CC2)cc(OC)c1OC.O=C(O)C(=O)O,-55.1
2,CCN(CC(=O)Nc1c(F)cccc1F)C(=O)Cc1ccccc1,-1.53
3,COc1ccc2c(=O)c3c(=O)n(Cc4ccco4)c(-c4cc(OC)c(OC)c(OC)c4)nc3oc2c1,-16
4,Cc1c(C)c(C)c(S(=O)(=O)NCCc2ccccn2)c(C)c1C,-7.95
5,Cc1c(Cc2ccccc2)c(NCCN(C)C)n2c(nc3ccccc32)c1C#N,-32.4
6,CC(=O)c1ccc(NC(=S)N2CCCC(CO)C2)cc1 (stereo not drawn),5.17
7,O=C(Nc1ccc2ccccc2c1)NC1CCS(=O)(=O)C1 (stereo not drawn),6.88
8,C/C=C/c1ccc(OCCCCOc2ccccc2C(C)=O)c(OC)c1,-12.1
9,NC(=O)NC1NC(=O)NC1=O (stereo not drawn),11.9
10,CC(=O)C(Sc1ccc2nnc(-c3cccnc3)n2n1)C(C)=O,-2.29
11,COc1ccc(/C=C/C(=O)Nc2cc(S(=O)(=O)N3CCOCC3)ccc2N2CCCC2)cc1OC,-40.3
12,CCCC(=O)C1=C(O)C(C(=O)OC)C(C)(C)CC1=NC(C)C (stereo not drawn),15.1
13,O=C(c1nc2ccc(Cl)cn2c1CN1CCCC1)N1CCc2ccccc2C1,-10.6
14,CCC(=O)Nc1cc(-c2nn(CC(=O)N3CCCCC3)c(=O)c3ccccc23)ccc1N1CCOCC1,3.05
15,CC(C)C(c1nnnn1Cc1ccc2c(c1)OCO2)N1CCN(c2ccccc2)CC1 (stereo not drawn),23.1
16,COC(CNc1ccc([N+](=O)[O-])c(NCC(OC)OC)c1C#N)OC,5.62
17,Cc1nn(Cc2c(F)c(F)c(F)c(F)c2F)c(C)c1NC(=O)c1cccc(COc2ccccc2Cl)c1,-3.4
18,Cc1ccc(NC(=O)C(C)OC(=O)Cn2cnc3ccccc3c2=O)cc1 (stereo not drawn),-12.4
19,Cc1cc(OCC(=O)NC2CCN(Cc3ccccc3)CC2)c2c(C)c(C)c(=O)oc2c1,-22.4
20,COc1ccc2[nH]c(CN3CCN(CCC(C)C)C(CCO)C3)c(C)c2c1 (stereo not drawn),23.5
21,CCc1ccc(NC(=O)Nc2cc(C(=O)NCC3CCCO3)ccc2N2CC3CC(C2)c2cccc(=O)n2C3)cc1 (stereo not drawn),-17.6
